Screening results: PubChem, The Scripps Research Institute Molecular Screening Center
hcDAF12 agonist: H. contortus DAF-12 nuclear receptor activators, primary screen, cell-based, luminescence, HEK293, lit1-tk-luc reporter; HEK293 hcDAF-12 lit1-tk-luc reporter; 0% DMSO, 100% Δ7-dafachronic acid; 370,000 compounds, 1.4% hits; activation, % at 6.8 µM;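 active = activation above the mean of all tested compounds plus 3 SD, cut at about 5.5% in these data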;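 also: 100% = response to 3 µM Δ7-dafachronic acid high control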
hgDAF12 agonist: H. glycines DAF-12 receptor agonists, primary screen, cell-based, luminescence, HEK293, GAL4 fusion, UAS-luciferase; HEK293 GAL4-hgDAF12 UAS-luciferase reporter, agonist luminescence; normalized to butyrate control; activation, % at 6.8 µM; 370,000 compounds, 1.8% hits;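 active = activation above a cutoff set at the mean of all screened compounds plus 3 SD, cut at about 10% in these data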;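 also: 0% = DMSO wells and 100% = sodium butyrate wells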
SMARCA2 act: SMARCA2 (BRM) function activators, primary screen, cell-based, luminescence, high throughput | 370,000 compounds, 1% hits | MG213 cells, MMTV-luciferase reporter, dexamethasone, overnight | activation, % at 9.1 µM | AID 652017, 2013; in the data active = activation above about 7.8%;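 also: 0% = vehicle wells and 100% = reference activator wells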
ssDAF12 agonist: S. stercoralis DAF-12 nuclear receptor activators, primary screen, cell-based, luminescence, HEK293, GRIP1 co-expression, lit1-tk-luc; Nuclear hormone receptor DAF-12 (Strongyloides stercoralis); HEK293 ssDAF-12/GRIP1 lit1-tk-luc reporter; % of 3 µM dafachronic acid response; activation, % at 6.8 µM; 370,000 compounds, 1% hits; AID 652126, 2013;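 active = activation above the mean over all tested compounds plus 3 SD, cut at about 0.9% in these data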;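 also: 0% = DMSO-only wells and 100% = 3 µM delta7-dafachronic acid wells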
DAX1 inh-1: DAX1 (NR0B1) inhibitors on StAR promoter, primary screen, cell-based, luminescence, SF-1 (NR5A1), full-length DAX-1; 370,000 compounds, 1.1% hits; AID 652010, 2013; inhibition, % at 6.8 µM; HEK293T StAR-luciferase reporter, SF-1/DAX-1 repression relief;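 active = inhibition above the mean over all tested compounds plus 3 SD, cut at about 3.6% in these data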;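 also: 0% = DAX-1 cells with DMSO and 100% = cells lacking DAX-1 with DMSO; higher inhibition means more luminescence from relief of DAX-1 repression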
DAX1 inh-2: DAX1 (NR0B1) inhibitors, primary screen, cell-based, HEK293, Gal4-DAX1, luciferase luminescence; AID 504766, 2011; Nuclear receptor subfamily 0 group B member 1 (Homo sapiens), P51843; HEK293 Gal4-DAX1 luciferase reporter; 340,000 compounds, 0.99% hits; inhibition, % at 6.75 µM;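 active = inhibition above the mean over all tested compounds plus 3 SD, cut at about 4.2% in these data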;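 also: 0% = DAX1-transfected cells with DMSO and 100% = empty-vector control cells with DMSO; inhibition shows as a rise in luminescence from relieved DAX1 repression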
DAX1 inh confirm: DAX1 (NR0B1) inhibitors relieving SF-1 repression, confirmation, cell-based, luminescence, HEK293T, full-length DAX-1, SF-1 activated StAR promoter. 2,400 compounds, 87% hits. HEK293T StAR-promoter luciferase reporter, SF-1/DAX-1 repression. shares compounds with DAX1 inh-1. inhibition, % at 6.8 µM;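 active = inhibition above the average of every tested compound plus 3 SD, cut at about 3.8% in these data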;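 also: 0% = DAX-1 cells with DMSO and 100% = no DAX-1 control cells with DMSO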
Target sequence (P51843 whole entry, looked up): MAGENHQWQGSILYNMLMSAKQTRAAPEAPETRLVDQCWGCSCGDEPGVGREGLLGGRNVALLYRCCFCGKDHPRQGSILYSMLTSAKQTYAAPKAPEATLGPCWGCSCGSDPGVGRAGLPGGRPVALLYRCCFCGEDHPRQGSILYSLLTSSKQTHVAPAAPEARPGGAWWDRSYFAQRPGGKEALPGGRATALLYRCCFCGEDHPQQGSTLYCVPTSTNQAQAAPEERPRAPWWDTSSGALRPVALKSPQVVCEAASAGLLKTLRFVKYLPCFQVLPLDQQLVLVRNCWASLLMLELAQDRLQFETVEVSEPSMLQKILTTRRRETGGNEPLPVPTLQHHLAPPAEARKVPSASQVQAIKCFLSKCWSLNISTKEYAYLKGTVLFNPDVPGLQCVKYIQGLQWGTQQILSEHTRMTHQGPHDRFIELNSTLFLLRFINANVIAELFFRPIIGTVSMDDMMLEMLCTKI
SF1 mutant ctr: StAR reporter signal changes without DAX1, counter-screen for DAX1 inhibitor project, cell-based, luminescence, AF-2 mutant SF-1, transactivation; shares compounds with DAX1 inh-1; HEK293 StAR-luciferase, SF-1 AF2 mutant; inhibition, % at 6.8 µM; 2,400 compounds, 78% hits; AID 652136, 2013;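 active = inhibition above the mean of all tested compounds plus 3 SD, cut at about 3% in these data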;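 also: 0% = DAX-1 transfected cells with DMSO and 100% = cells without DAX-1 with DMSO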
LXRb hcDAF ctr: LXR agonists, Gal4 luciferase reporter, confirmation, counter-screen for hcDAF-12 agonist project, cell-based, luminescence, HEK293, H. contortus campaign; shares compounds with hcDAF12 agonist; HEK293 Gal4-LXR tk-luc reporter, 24 h; normalized: DMSO 0%, positive control 100%; activation, % at 6.8 µM; 3,400 tested, under 10 active; AID 743027, 2013;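 active = mean percent activation of the reporter above a cutoff set as the average over tested compounds plus their standard deviation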
hcDAF12 conf: H. contortus DAF-12 receptor agonists, confirmation, cell-based, luminescence, HEK293, lit1-tk-luc, triplicate; shares compounds with hcDAF12 agonist; HEK293 hcDAF-12 lit1-tk-luc reporter; % of Δ7-dafachronic acid response; activation, % at 6.8 µM; 3,400 compounds, 61% hits; AID 743032, 2013;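 active = mean activation across triplicate tests above the threshold derived from the earlier primary screen, cut at about 5.5% in these data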;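 also: 0% = DMSO only wells and 100% = 3 µM Δ7-dafachronic acid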
hgDAF12 conf: H. glycines DAF-12 receptor agonists, confirmation, cell-based, luminescence, HEK293, GAL4-LBD fusion; shares compounds with hgDAF12 agonist; activation, % at 6.8 µM; 3,300 compounds, 80% hits; AID 743050, 2013; HEK293 GAL4-hgDAF12 luciferase reporter, agonist mode; percent of butyrate response;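 active = mean activation over triplicate wells above the hit cutoff derived from the earlier primary screen, cut at about 11% in these data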;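 also: 0% = DMSO low control and 100% = 2 mM sodium butyrate high control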
LXRb DAF12 ctr: LXR agonists, Gal4 luciferase reporter, confirmation, counter-screen for hgDAF-12 agonist project, cell-based, luminescence, HEK293, H. glycines campaign; shares compounds with hgDAF12 agonist; 24 h; activation, % at 6.8 µM; 3,300 tested, under 10 active; AID 743051, 2013;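 active = mean activation of the triplicate above a set limit carried over from the primary screen, none filed active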
An asterisk follows results filed as active; · = no result given. Hits are enriched below; roughly 4.8% of the tested compounds scored in any of these assays.

SMILES | hcDAF12 agonist | hgDAF12 agonist | SMARCA2 act | ssDAF12 agonist | DAX1 inh-1 | DAX1 inh-2 | DAX1 inh confirm | SF1 mutant ctr | hgDAF12 conf | LXRb DAF12 ctr | others
Cc1cc([N+](=O)[O-])ccc1NC(=O)c1csc(C)c1C | 3 | 19* | 3 | 0 | 5.5* | 3 | 4.5* | 2.9* | 19* | 1
COc1ccc(-c2nnc(SCC(C)C)o2)cc1 | 4 | 23* | 7 | 1 | 4.8* | 3 | 8.2* | 3.4* | 22* | 1
Clc1ccc(-c2csc(NCC3CCCO3)n2)cc1 (stereo unspecified) | 5 | 15* | -1 | 0.9* | 5.1* | · | 7.8* | 4.3* | 13* | 1
Oc1cccc(-c2nc3ccccc3s2)c1 | 21* | 17* | 5 | 3.6* | 5.3* | -1 | 11* | 8.3* | 24* | 1 | LXRb hcDAF ctr=2;hcDAF12 conf=16*
Cc1ccc(-c2ccc(SCC(=O)NC3CCCC3)nn2)cc1 | 0 | 0 | -1 | -1 | 1 | 1 | · | · | · | ·
Cn1cccc1C(=O)C(=O)Nc1ccc(F)c(F)c1 | 5 | 15* | 7 | 1.8* | 4.9* | 4 | 9.1* | 7.7* | 16* | 1
CCOc1ccc(-c2ccc(SCc3ccccn3)nn2)cc1 | 4 | 10 | 0 | -2 | 1 | 0 | · | · | · | ·
Cc1ccc(C2=NN(S(C)(=O)=O)C(c3ccc4nccnc4c3)C2)cc1 (stereo unspecified) | 2 | 7 | 0 | -1 | 2 | -1 | · | · | · | ·
N#Cc1ccccc1NC(=O)c1ccc2c(Cl)c3c(nc2c1)CCCC3 | 0 | 4 | 4 | -1 | 1 | 3 | · | · | · | ·
CNc1cc(-c2cccc(N(C)C)c2)ncn1 | 5 | 18* | 1 | 1.3* | 7.2* | · | 16* | 5.9* | 15* | 1
Nc1ncc(-c2ccc(F)cc2)nc1N1CCN(CCO)CC1 | -1 | 0 | -3 | -1 | 1 | · | · | · | · | ·
CC12COC3(C(=O)Nc4ccccc4)CC1CCC32C (stereo unspecified) | -1 | -2 | 0 | -1 | 0 | 1 | · | · | · | ·
CCOC(=O)c1nc2sc3c(c2c(=O)[nH]1)CCC(C)C3 (stereo unspecified) | -1 | 2 | 0 | -2 | 1 | 1 | · | · | · | ·
O=C(Nc1ncccc1O)c1ccc(S(=O)(=O)Nc2ccccc2)cc1 | 13* | 85* | -1 | 0 | 85* | 11* | 112* | 58* | 81* | 1 | LXRb hcDAF ctr=0;hcDAF12 conf=8.0*
COC(=O)c1ccc(-c2nc3ccccc3[nH]2)cc1 | 5 | 15* | 5 | 1 | 5.3* | -1 | 18* | 9.4* | 13* | 1
Cc1[nH]n(-c2ccccc2)c(=O)c1N=Nc1ccc(C(=O)O)cc1 | 0 | -2 | -2 | -1 | 0 | 1 | · | · | · | ·
Oc1cccc2cnccc12 | 0 | 3 | -4 | -1 | 0 | 0 | · | · | · | ·
CC1(C)Cc2cccc(OCC(=O)OCc3nnc(-c4ccccc4)o3)c2O1 | -1 | 2 | -2 | -1 | 1 | 0 | · | · | · | ·
Clc1ccc(-n2ncc3c(NCC4CCCO4)ncnc32)cc1 (stereo unspecified) | 3 | 14* | 7 | 0 | 7.1* | 2 | 4.6* | 0 | 17* | 1
CC1=CC(C)(C)N(C(=O)CSc2nnc(N)s2)c2c(C)cc(C)cc21 | -2 | -1 | -3 | -1 | 1 | 1 | · | · | · | ·
O=C(CC1NCCNC1=O)OCc1ccccc1 (stereo unspecified) | 0 | 0 | 2 | -1 | 0 | 0 | · | · | · | ·
COc1cccc(NC(=O)Nc2ccc3c(c2)nc(C)n3C)c1 | 5.7* | 20* | 5 | 0 | 4.7* | -2 | 12* | 7.8* | 15* | 1
COc1ccc2oc(C(=O)NC3CCCCC3)c(C)c2c1 | 5.8* | 16* | 3 | 0 | 6.2* | 2 | 7.0* | 5.9* | 14* | 1
O=C(Nc1nc(-c2nc3ccccc3s2)cs1)C1CC1 | 5 | 23* | 2 | 0 | 8.8* | 1 | 13* | 6.4* | 15* | 1
